The values below come from PubChem BioAssay.

Broadly, the viability is a read-out of living cells in per cent, often relative to untreated cells. One may read the remaining activity as the signal under treatment as a percentage of the control signal.

Each structure is given as a SMILES string. Several values for one entry are separate records, joined by “and”; a condition that tells them apart may be missing. Equal values may be shown once. Inconclusive results are not listed. Activity calls are given as the source filed them.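 The calls were made as follows, unless noted: active = compounds whose cell count with miR-34 switched on is under 0.7 times the count with it off; inactive = the rest.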

Assay [1] is described as follows: P. berghei load reduction in hepatocytes – cell-based, HepG2, luciferase luminescence, HepG2 viability, primary screen (AID 624349; in the data active = parasite load remaining mostly below about 12%, no sharp cut-off; inactive = mostly above about 10%;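 also: 100% = mean of DMSO negative control wells on the same plate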). The conditions noted are these: P. berghei liver stage in HepG2, luciferase luminescence, concentration not given here; parasite load remaining: stronger effect = lower value; viability: measured here: HepG2 viability without parasites.
Assay [2] can be described thus: Wnt pathway potentiators raising nuclear beta-catenin – imaging, WNT3A-conditioned medium, mouse C2C12, NPC library, primary screen (AID 1117326; in the data active = nuclear beta-catenin stimulation mostly above about 4.2%, no sharp cut-off; inactive = mostly below about 10%). To be noted: stronger effect = higher value.
Assay [3] in a line: stimulators of insulin release from INS-1E, primary screen, cell-based, 5 mM glucose, NPC library (AID 1117329;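 active = compound raises insulin release from rat beta cells at 5 mM glucose, no numeric limit stated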). The conditions noted are these: rat INS-1E insulin secretion, at 10 µM, stronger effect = higher value.
The nature of assay [4]: growth inhibition of GSK3B-pretreated HCT116 cells – cell-based, CellTiter-Glo, 0.2 to 20 µM (AID 1117336;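 active = compounds lowering colon cancer cell viability after pretreatment blocking the GSK3B kinase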). To be noted: HCT116 viability after GSK3B inhibitor, at 20 µM, stronger effect = higher value.
Assay [5] is described as follows: inhibition of endothelial tube formation, primary screen, imaging, VEGF stimulated, CD31 staining, tube area, NPC library (AID 1117340;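 active = compound that reduces growth-factor-driven endothelial tube area in a mixed cell culture, no cutoff stated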). The conditions noted are these: VEGF-stimulated ADSC/ECFC co-culture, at 10 µM, stronger effect = higher value.
Assay [6] is described as follows: GLP1 release stimulators, primary, NCI-H716, NPC library (AID 1117341;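 active = compound raises GLP1 secretion from the human gut endocrine cells, with no numeric limit stated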). To be noted: NCI-H716 cells, at 10 µM, stronger effect = higher value.
Assay [7] can be described thus: HCT116 colon cancer cell growth inhibition, primary screen, CellTiter-Glo luminescence, NPC library (AID 1117342;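 active = compounds that lower survival of HCT116 colon cancer cells in the luminescence readout, no numeric limit stated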). The conditions noted are these: at 20 µM (top of the series). For orientation: In ATP-based viability assays light output follows the ATP content of the culture.
The nature of assay [8]: reduced SW480 viability measured with CellTiter-Glo, NPC library, primary (AID 1117343;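 active = compounds that lower viability of the colon cancer cells in the luminescence readout, with no numeric limit stated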). The conditions noted are these: CellTiter-Glo luminescence; at 20 µM (top of the series) unless noted.
Assay [9] can be described thus: NPC library primary testing for decreased DLD-1 cell viability via CellTiter-Glo (AID 1117346;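 active = compounds that lower survival of DLD-1 colon cancer cells in the luminescence readout, no cutoff given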). To be noted: DLD-1 viability, CellTiter-Glo luminescence; at 20 µM (top of the series).
For assay [10], the system named is Aerobactin synthetase IucA (Klebsiella pneumoniae). Put plainly: inhibition of K. pneumoniae IucA enzyme – biochemical, Tocris library, absorbance (AID 1345561; call rule not given here;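 also: 100% = enzyme without compound and 0% = no enzyme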). The conditions noted are these: purified IucA enzyme assay, absorbance (OD) read-out; stronger effect = lower value;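 tested at 8 µM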.
Assay [11] can be described thus: viability loss with induced miR-34 in A549 – imaging, A549 dox-inducible miR-34, nuclei and caspase counts, primary screen (AID 1347080). To be noted: A549 miR-34 inducible, Hoechst nuclei count, 48 h.
Assay [12] is described as follows: MELAS cybrid and Rieske KO viability enhancers – cell-based, MELAS cybrids, Rieske KO mouse fibroblasts, CellTiter-Glo, primary screen (AID 1508586;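 active = mean z-score across replicates of 1.96 or higher in either the MELAS or the Rieske mutant cell line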;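 also: z relative to plate mean and SD of compound and empty wells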). To be noted: low glucose.
Assay [13] is described as follows: galactose survival enhancers in mitochondrial complex I cybrids – cell-based, galactose medium, ATP luminescence, primary screen (AID 1645843;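 active = z-score of at least 1.8 in each of two replicates, scored against plate mean and spread of sample wells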;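 also: positive z means more ATP and so rescue of galactose-driven cybrid death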). To be noted: complex I mutant cybrid cells, 72 h, stronger effect = higher value.
Assay [14] is described as follows: viability loss in pontine glioma line – cell-based, SU-DIPG-IV, MIPE4.0, CellTiter-Glo, qHTS, dose response (AID 1347063; cut-off not given, nearly all actives have AC50 up to about 30 µM;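 also: compound exposure lasted 48 hours before the viability readout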). To be noted: CellTiter-Glo ATP luminescence.
The nature of assay [15]: growth inhibition of DIPG cells – cell-based, MIPE5.0 library, qHTS (AID 1347068; cut-off not given, nearly all actives have IC50 up to about 30 µM). To be noted: SU-DIPG-XXV viability. Background: In qHTS, concentration-response curves come from the screen itself.
Setting [16] is: stronger effect = lower value, cell number ratio, induced over uninduced.
Where [17] appears, read: measured here: relative caspase fold change +Dox/-Dox.
[18] abbreviates: measured here: total cells with miR-34 induction, stronger effect = lower value.
[19] abbreviates: measured here: total cells without miR-34 induction.
The mark [20] stands for this setting: MELAS cybrid survival, CellTiter-Glo 48 h, stronger effect = higher value.
Setting [21] is: Rieske KO mouse fibroblast survival, CellTiter-Glo 72 h.

`CCc1cc(Cl)c(OC)c(C(=O)NC[C@@H]2CCCN2CC)c1O`: in [1], the parasite load remaining is 103% (inactive). Also, in assay [1], the viability amounted to 87.5%. Also, the nuclear beta-catenin stimulation in assay [2] (at 10 µM) is 4.5% (inactive); in [2] (stimulation, at 2 µM) it was 1.7%. In assay [3], the insulin secretion stimulation is 5.2% (inactive). Moreover, the viability decrease in [4] is -86.7% (inactive). The tube area decrease in assay [5] was 2.8% (inactive). Besides, the GLP1 secretion stimulation in assay [6] is 5.8% (inactive). Moreover, the inhibition of viability in assay [7] was 51.9% (active). Further, the viability decrease (inhibition) is 58.3% (active) in [8] and 14.4% (inactive) in assay [9]. Further, the remaining activity in assay [10] is 112% (inactive). Also, the fold change in [11] (setting [16]) is 0.835 (inactive) and 0.921 (inactive); in [11] (setting [17]), 0.937 and 0.744. Moreover, the cell count is 7860 and 8160 in [11] (setting [18]); 9410 and 8850 in assay [11] (setting [19]). Also, the z-score was 0.117 (inactive) in [12] (setting [20]), 0.179 in [12] (setting [21]) and -0.605 (inactive) in assay [13].
On to `CC1(CN2CCC(n3c(=O)[nH]c4ccccc43)CC2)OCc2ccccc2-n2cccc21` (stereo not given), for which the nuclear beta-catenin stimulation in [2] (at 10 µM) is 2.3% (inactive); in assay [2] (stimulation, at 2 µM), 2%. Besides, the insulin secretion stimulation in assay [3] was -3.4% (inactive). Besides, in assay [4], the viability decrease is 78.6% (active). The tube area decrease in assay [5] was 7.2% (inactive). Moreover, the GLP1 secretion stimulation in assay [6] is 3.3% (inactive). The inhibition of viability in assay [7] is 113% (active). The viability decrease (inhibition) in [8] is 146% (active); in assay [9], 101% (active). The remaining activity in assay [10] is 97.5% (inactive). In addition, the outcome in [14] and in assay [15] was inactive. In addition, the fold change in assay [11] (setting [16]) was 0.899 (inactive); in [11] (setting [17]), 1.14. The cell count in assay [11] (setting [18]) was found to be 6010; in assay [11] (setting [19]), 6680. In addition, in [13], the z-score was -0.665 (inactive).
Turning to `CCN1CCC[C@H]1CNC(=O)c1c(OC)ccc(Br)c1OC`, in assay [1], the parasite load remaining is 122% (inactive) and 75.7% (inactive). For the same compound, in [1], the viability was 119% and 100%. The nuclear beta-catenin stimulation in [2] (at 10 µM) was 0.4% (inactive); in assay [2] (stimulation, at 2 µM) it was -0.6%. Also, the insulin secretion stimulation in assay [3] is 6.1% (inactive). Besides, in assay [4], the viability decrease was -9.5% (inactive). For the same compound, in [5], the tube area decrease is 19.3% (active). In assay [6], the GLP1 secretion stimulation was 0.8% (inactive). In assay [7], the inhibition of viability was 6.8% (inactive). The values for the viability decrease (inhibition) in assay [8] and in assay [9] were -6.9% (inactive) and 6.8% (inactive), respectively. Further, the remaining activity in [10] was 89% (inactive). Further, the fold change in assay [11] (setting [16]) was 0.989 (inactive) and 0.971 (inactive) and 0.881 (inactive); in [11] (setting [17]), 0.662 and 1.03 and 1.37. Besides, the cell count in assay [11] (setting [18]) was 9050 and 9640 and 10200; in [11] (setting [19]) it was 9150 and 9920 and 11500. Besides, the z-score in [12] (setting [20]) is 0.167 (inactive) and 0.0526 (inactive); in assay [12] (setting [21]), -0.0474 and -0.355; in assay [13], 0.63 (inactive) and 0.485 (inactive).
As to `CN1CCC(Nc2ncc3ncnc(Nc4ccc(F)c(Cl)c4)c3n2)CC1`, the nuclear beta-catenin stimulation is 11.6% (inactive) in assay [2] (at 10 µM) and 0.1% in assay [2] (stimulation, at 2 µM). For the same compound, in [3], the insulin secretion stimulation is 5.85% (inactive). Besides, in assay [4], the viability decrease is 57.4% (active). In [5], the tube area decrease was -4.5% (inactive). For the same compound, the GLP1 secretion stimulation in assay [6] was 6.3% (inactive). In addition, the inhibition of viability in assay [7] is 73.7% (active). Also, the viability decrease (inhibition) in assay [8] is 97.8% (active); in [9], 78.2% (active). The remaining activity in assay [10] was 123% (inactive). Moreover, the fold change in assay [11] (setting [16]) was 1.35 (inactive); in assay [11] (setting [17]), 0.869. Also, the results for the cell count in assay [11] (setting [18]) and in [11] (setting [19]) were 3140 and 2330, respectively. Moreover, the z-score in [13] is -0.455 (inactive).
